Hit rate of the full screen: of about 310,000 compounds, about 2,200 (0.71%) showed an effect of 50% or more. The effect is printed as a negative number. The sample holds strong results, similar compounds and a random draw of the others, so the mix is not that of the screen.
Target: human ether-à-go-go-related gene (hERG) potassium channel (human, UniProt Q12809)
Assay: primary screen, population patch clamp on CHO cells stably expressing hERG; higher = less effect of the substance
Protocol: Briefly, Chinese hamster ovary (CHO) cells stably expressing the hERG channel were dislodged from tissue culture flasks and dispensed into PPC plates. […] During the recording, background leak currents were estimated by a 100 ms step to -80 mV from an initial holding potential of -70 mV and subtracted from the subsequent current measurement. The campaign was conducted in two phases using slight differences in recording protocol. In the first phase, the initial voltage pulse used a 100 ms step to -30 mV from a holding potential of -70 mV, a 2 s conditioning step to +25 mV, and a 2 s test step to -30 mV. During the second phase of the screen, the potential during the conditioning step was raised to +45 mV. In both phases of the campaign, a secondary voltage pulse was applied using the same parameters as the second phase initial pulse. The initial and secondary pulses were applied in the absence of compound, and upon application of 1 μM and 10 μM test concentrations. Small molecule effects on hERG current density were quantified by […].

human ether-à-go-go-related gene (hERG) potassium channel, sequence (Q12809 whole entry, looked up): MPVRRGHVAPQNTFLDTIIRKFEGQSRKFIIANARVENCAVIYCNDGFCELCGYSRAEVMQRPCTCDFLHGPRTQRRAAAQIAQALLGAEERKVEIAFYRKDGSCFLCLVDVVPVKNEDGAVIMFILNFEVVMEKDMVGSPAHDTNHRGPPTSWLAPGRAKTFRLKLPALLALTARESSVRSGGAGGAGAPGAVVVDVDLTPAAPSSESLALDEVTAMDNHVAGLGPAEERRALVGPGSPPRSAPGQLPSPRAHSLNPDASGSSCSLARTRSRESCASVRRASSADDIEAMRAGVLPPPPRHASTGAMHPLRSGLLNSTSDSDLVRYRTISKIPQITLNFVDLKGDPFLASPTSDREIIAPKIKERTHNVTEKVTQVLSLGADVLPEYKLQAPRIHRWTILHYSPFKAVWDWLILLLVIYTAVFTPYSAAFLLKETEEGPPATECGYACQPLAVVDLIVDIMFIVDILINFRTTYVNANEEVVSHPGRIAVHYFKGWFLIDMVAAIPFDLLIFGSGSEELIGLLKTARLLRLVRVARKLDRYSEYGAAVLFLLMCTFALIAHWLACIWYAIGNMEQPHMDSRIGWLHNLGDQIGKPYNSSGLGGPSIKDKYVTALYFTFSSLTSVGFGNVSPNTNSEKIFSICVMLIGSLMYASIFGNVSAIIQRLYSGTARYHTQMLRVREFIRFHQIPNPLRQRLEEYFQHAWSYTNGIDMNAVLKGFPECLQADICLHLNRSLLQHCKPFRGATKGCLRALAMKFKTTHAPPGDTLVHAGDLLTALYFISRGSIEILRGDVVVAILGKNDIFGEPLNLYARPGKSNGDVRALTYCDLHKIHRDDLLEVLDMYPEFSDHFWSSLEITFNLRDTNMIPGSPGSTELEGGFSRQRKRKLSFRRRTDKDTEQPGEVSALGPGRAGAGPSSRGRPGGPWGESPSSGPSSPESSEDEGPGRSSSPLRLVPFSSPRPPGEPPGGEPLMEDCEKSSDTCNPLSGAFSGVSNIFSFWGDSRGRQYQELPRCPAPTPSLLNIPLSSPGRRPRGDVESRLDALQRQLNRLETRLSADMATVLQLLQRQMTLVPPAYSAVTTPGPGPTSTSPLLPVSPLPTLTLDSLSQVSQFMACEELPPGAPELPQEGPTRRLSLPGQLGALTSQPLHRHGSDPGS

SMILES	hERG current change (%, negative = inhibition) at 1uM
Cc1cccc2cc(-c3nc4c(C)cccn4c3NCc3ccco3)c(=O)[nH]c12	2.58%
COCCn1nnnc1C(c1ccccn1)N1CCN(c2cc(C)ccc2C)CC1.Cl (centres unmarked)	9.25%
O=C(Nc1cccc(C(F)(F)F)c1)c1csc(-c2ccncc2)n1	-82.4%
CCc1ccc(CN(C)CCc2ccccn2)cc1	-34.7%
CC(/C=N/NC(=O)c1cc(-c2ccncc2)nc2ccccc12)=C\c1ccco1	0.477%
O=C(CCCN1C(=O)C2CCCCN2C1=O)N1CCN(c2ccc([N+](=O)[O-])cc2)CC1 (centres unmarked)	-78.5%
CCN(CC)S(=O)(=O)c1ccc(S(=O)(=O)N2CCN(CCC#N)CC2)cc1	8.96%
Cc1cccn2c(=O)c3cc(C(=O)NCCN4CCOCC4)c(=N)n(CCN4CCOCC4)c3nc12	12.2%
O=c1c2c3c(sc2n(CCN2CCCC2)c(=O)n1Cc1ccco1)CCCCC3	-67%
O=C(c1cc(F)c(F)cc1Cl)N1CCN(c2ccc([N+](=O)[O-])c3ncccc23)CC1	-53.6%
CC(C)CCn1c(CN2CCN(Cc3ccccc3)CC2)nc2c1c(=O)[nH]c(=O)n2C	-2.51%
COCCCNS(=O)(=O)c1ccc2c(c1)OCCO2	5.7%
COc1ccc(CN2CCC(C(=O)N(C)CCc3ccc(OC)c(OC)c3)CC2)c(OC)c1.O=C(O)C(=O)O	-18%
COC(=O)c1[nH]c2ccccc2c1NC(=O)CN1CCN(C/C=C/c2ccccc2)CC1	-84.4%
NC(=O)c1cc(Cl)ccc1OCC(=O)N1CCCc2ccccc21	11.4%
COC(=O)C1=C(c2ccc(-c3ccccc3)c(F)c2)C[C@@H]2CC[C@H]1N2C(=O)NCCc1ccccc1	15.4%
CCc1ccccc1OCCCN1CCCC1.O=C(O)C(=O)O	3.26%
CCCc1cc(=O)oc2c(C)c(OCC(=O)NCCCn3ccnc3)ccc12	-70%
CCC1(CC)NC(=O)N(CC(=O)OCC(=O)Nc2ccc(F)c(F)c2F)C1=O	4.85%
CC(=O)Nc1ccc(S(=O)(=O)N2CCN(C34CC5CC(CC(C5)C3)C4)CC2)cc1	3.31%
O=C(O)COCC(=O)N1CCN(C2c3ccccc3-c3ccccc32)CC1	12.4%
Cc1cccc(NC(=O)CN2CCN(CC(=O)NCc3ccc(Cl)cc3Cl)CC2)c1C	4.8%

SMILES	hERG current change (%, negative = inhibition) at 1uM
O=C(Cn1c(=O)oc2ccccc21)Nc1ccc(Br)cc1	12.5%
Fc1ccc(C[n+]2c(-c3ccccc3)cc(-c3ccccc3)cc2-c2ccccc2)cc1.[O-][Cl+3]([O-])([O-])[O-]	-27.1%
COc1ccc(Cl)cc1C(=O)Nc1ccc2nc3n(c(=O)c2c1)CCCC3	-51.8%
CCCN(CCC)C(=O)Nc1cc(Cl)ccc1OC	14.4%
COCC(C)N1CCC(n2nccc2NC(=O)c2ccccc2Cl)CC1 (centres unmarked)	-1.49%
CC(C)c1ccccc1NC(=O)COC(=O)CNC(=O)c1ccc(Br)cc1	11%
O=C(NCc1cccnc1)c1ccc(-c2cccc(Cl)c2Cl)o1	5.38%
CC(Nc1nc(N2CCN(S(C)(=O)=O)CC2)nc2ccccc12)c1ccccc1 (centres unmarked)	-14%
c1ccc2c(c1)OCCOCCOCCOCCOc1ccccc1OCCOCCOCCO2	-11.5%
O=C(Oc1ccccc1O)c1cccc2ccccc12	6.76%
CCn1nnc2cc(C(=O)Nc3cc(OC)cc(OC)c3)ccc21	19.3%
COc1ccc(OCC(O)CNCCNc2nccc(C(F)(F)F)n2)cc1 (centres unmarked)	-6.87%
COc1ccc(CCNC(=O)c2cc3c(=O)n4cccc(C)c4nc3n(CCCN3CCOCC3)c2=N)cc1	-85.1%
CCN(C(=O)/C=C/c1ccc(OC)cc1)C1CCS(=O)(=O)C1 (centres unmarked)	-3.05%
CCCCCCn1c(CN2CCN(Cc3ccccc3)CC2)nc2c1c(=O)n(C)c(=O)n2C	-47.2%
Br.O=C(CN1CCCCC1CO)c1ccc(OC(F)F)cc1 (centres unmarked)	-21.3%
O=C(Nc1nccs1)c1nc[nH]c1C(=O)N1CCc2ccccc2C1	3.14%
COc1cc(C(=O)N2CCN(C/C=C/c3ccccc3)CC2)cc(OC)c1C	6.9%
COc1cc(C(CCN2CCCC2)c2c(OC)cc(OC)c3c(-c4ccccc4)cc(=O)oc23)cc(OC)c1OC (centres unmarked)	-10.9%
N=c1c(C(=O)NC2CCCCC2)cc2c(=O)n3ccccc3nc2n1CC1CCCO1 (centres unmarked)	-79.2%
CC(C)(CO)CN1CCC(n2nccc2NC(=O)C2CCCC2)CC1	10.2%
CNc1sc(C(=O)c2ccc(F)cc2)c(N)c1-c1nc2ccccc2s1	5.15%

— paper PMC4336329 (PLoS ONE, 2015)
